We go through 30 compounds from PubChem BioAssay AID1456 (Vanderbilt High Throughput Screening Facility, 2008).

Among all 190,000 compounds or so, about 4,100 (2.2%) were called active. Only a selection was taken, and actives are over-represented in it overall. A number with no mark means an inactive call.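 Rule for the calls: active = thallium flux slope and its plate-corrected score both differing from the plate sample mean at a set confidence after two filtering rounds, in either direction; inactive = the rest.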

The target in the experiment is Solute carrier family 12 member 5 (Homo sapiens) (UniProt Q9H2X9). Briefly: KCC2 cotransporter modulators, thallium flux, primary screen, cell-based, HEK293 KCC2, FluoZin-2 fluorescence, MLSMR (AID 1456).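 For B-score of Tl+ flux slope (higher = more flux/activation; lower = inhibition): slope of fluorescence scaled to starting intensity during 10 to 20 s after thallium.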 The following applies: KCC2 cells, thallium flux FluoZin-2 fluorescence; at 10 µM.
Sequence of Solute carrier family 12 member 5 (Homo sapiens) (Q9H2X9 whole entry, looked up): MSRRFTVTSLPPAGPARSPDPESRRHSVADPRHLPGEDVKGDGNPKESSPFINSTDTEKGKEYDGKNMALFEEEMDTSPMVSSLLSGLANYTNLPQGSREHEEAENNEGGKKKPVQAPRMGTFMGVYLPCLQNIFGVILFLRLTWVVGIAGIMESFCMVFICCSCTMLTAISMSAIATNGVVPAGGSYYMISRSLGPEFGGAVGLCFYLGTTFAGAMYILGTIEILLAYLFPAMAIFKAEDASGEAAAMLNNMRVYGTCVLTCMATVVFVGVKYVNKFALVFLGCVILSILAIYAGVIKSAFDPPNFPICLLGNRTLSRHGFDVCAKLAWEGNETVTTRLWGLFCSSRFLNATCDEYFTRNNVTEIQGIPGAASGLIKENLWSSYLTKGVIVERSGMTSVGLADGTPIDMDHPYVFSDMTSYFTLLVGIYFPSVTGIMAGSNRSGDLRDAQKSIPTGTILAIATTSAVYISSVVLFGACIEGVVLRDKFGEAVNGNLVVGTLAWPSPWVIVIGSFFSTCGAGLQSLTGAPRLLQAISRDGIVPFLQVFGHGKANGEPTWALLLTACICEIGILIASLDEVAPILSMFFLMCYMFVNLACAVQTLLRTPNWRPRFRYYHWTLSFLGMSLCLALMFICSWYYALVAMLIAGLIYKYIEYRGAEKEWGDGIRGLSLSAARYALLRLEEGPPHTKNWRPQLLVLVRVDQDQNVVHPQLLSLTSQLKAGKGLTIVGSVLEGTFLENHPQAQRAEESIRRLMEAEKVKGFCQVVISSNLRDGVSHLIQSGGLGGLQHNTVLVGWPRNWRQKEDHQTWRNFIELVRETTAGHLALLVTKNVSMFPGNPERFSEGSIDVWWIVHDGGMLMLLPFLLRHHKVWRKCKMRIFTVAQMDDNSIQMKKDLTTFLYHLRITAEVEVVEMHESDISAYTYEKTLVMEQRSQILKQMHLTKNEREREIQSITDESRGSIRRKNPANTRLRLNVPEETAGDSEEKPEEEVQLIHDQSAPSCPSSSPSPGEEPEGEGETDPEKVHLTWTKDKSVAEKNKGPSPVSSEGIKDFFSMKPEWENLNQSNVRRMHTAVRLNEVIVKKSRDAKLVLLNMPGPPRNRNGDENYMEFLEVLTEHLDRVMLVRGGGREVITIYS
Regarding `O=C(NNS(=O)(=O)Cc1ccccc1)c1ccc([N+](=O)[O-])cc1`, the B-score of Tl+ flux slope (higher = more flux/activation; lower = inhibition) was 0.00978.

Take `CCCCn1c(=S)[nH]c2ccccc2c1=O`: the B-score of Tl+ flux slope (higher = more flux/activation; lower = inhibition) was 92.1 (active).

In the case of `CCN(CC)S(=O)(=O)c1cccc(C(=O)Nc2ccccc2)c1`, the B-score of Tl+ flux slope (higher = more flux/activation; lower = inhibition) is 0.179.

Turning to `CCOC(=O)C1CCCN(C(=O)C2CCN(c3nnc(-n4cccc4)s3)CC2)C1` (stereo not given), the B-score of Tl+ flux slope (higher = more flux/activation; lower = inhibition) is -0.42.

As for `COc1cccc(NC(=O)C(Sc2nc3ccccc3c(=O)n2CC(C)C)c2ccccc2)c1` (stereo not given), the B-score of Tl+ flux slope (higher = more flux/activation; lower = inhibition) was 7.69 (active).

On to `CC(NC(=O)C(C)(C)C)C(c1cccs1)N1CCN(Cc2ccccc2)CC1` (stereo not given), for which the B-score of Tl+ flux slope (higher = more flux/activation; lower = inhibition) is 0.428.

With `Cc1onc(-c2ccccc2)c1C(=O)N=C(N)c1ccc(Cl)cc1`, the B-score of Tl+ flux slope (higher = more flux/activation; lower = inhibition) is 1.42.

In the case of `O=C(NCc1cccnc1)C(=O)Nc1nc(-c2ccccc2)cs1`, the B-score of Tl+ flux slope (higher = more flux/activation; lower = inhibition) is -0.384.

For the compound `O=[N+]([O-])c1cccc2ncccc12`, the B-score of Tl+ flux slope (higher = more flux/activation; lower = inhibition) is -1.11.

Consider `Cc1csc(NC(=O)CSc2ccc(-c3ccc(F)cc3)nn2)n1`, for which the B-score of Tl+ flux slope (higher = more flux/activation; lower = inhibition) was -4.45.

As to `Oc1ccc(-c2nnc(Nc3ccccc3)c3ccccc23)cc1`, the B-score of Tl+ flux slope (higher = more flux/activation; lower = inhibition) was -3.93.

Turning to `O=C(NCc1ccco1)C1CCCN(S(=O)(=O)c2ccccc2)C1` (stereo not given), the B-score of Tl+ flux slope (higher = more flux/activation; lower = inhibition) was -0.4.

As to `Cc1cc(C)cc(N(CC(=O)NCCSCc2ccco2)S(C)(=O)=O)c1`, the B-score of Tl+ flux slope (higher = more flux/activation; lower = inhibition) is -0.0202.

As to `O=C(Nc1ccccc1)C1CC(=O)n2c(nc3ccccc32)N1` (stereo not given), the B-score of Tl+ flux slope (higher = more flux/activation; lower = inhibition) is 0.778.

Turning to `Cc1ccc(F)cc1NC(=O)N1CCCN(c2ccc(C(F)(F)F)cn2)CC1`, the B-score of Tl+ flux slope (higher = more flux/activation; lower = inhibition) was 0.46.

In the case of `COc1ccc(S(=O)(=O)N(CC(=O)N/N=C/c2ccccc2C(=O)O)c2ccccc2OC)cc1`, the B-score of Tl+ flux slope (higher = more flux/activation; lower = inhibition) was 0.515.

On to `CCOC(=O)CC1C(=O)NCCN1c1nc2c(C)cccn2c(=O)c1/C=C1\SC(=S)N(C(C)CC)C1=O` (stereo not given), for which the B-score of Tl+ flux slope (higher = more flux/activation; lower = inhibition) result is “inactive”.

On to `O=C(Nc1nnc(C2COc3ccccc3O2)o1)c1ccc(F)cc1` (stereo not given), for which the B-score of Tl+ flux slope (higher = more flux/activation; lower = inhibition) was 15 (active).

In the case of `O=C(CSc1ccc(-c2cccs2)nn1)Nc1ccccc1F`, the B-score of Tl+ flux slope (higher = more flux/activation; lower = inhibition) was -2.89 (active).

Take `COc1ccc([N+](=O)[O-])cc1NC(=O)CCc1ccccc1`: the B-score of Tl+ flux slope (higher = more flux/activation; lower = inhibition) is -1.49.

With `CS(=O)(=O)c1sc(C(=O)NC(=S)Nc2ccc(OC(F)(F)F)cc2)c2c1C=CCC2`, the B-score of Tl+ flux slope (higher = more flux/activation; lower = inhibition) is 6.79 (active).

For `COc1ccc(CNC(=O)C(Cc2ccccc2)n2cccc2)cc1` (stereo not given), the B-score of Tl+ flux slope (higher = more flux/activation; lower = inhibition) was -2.15.

`COc1ccc(C(=O)NNC(=S)NC(=O)c2ccccc2[N+](=O)[O-])cc1`: the B-score of Tl+ flux slope (higher = more flux/activation; lower = inhibition) was 1.61.

With `O=C(CCc1n[nH]c(=O)[nH]c1=O)N/N=C/c1ccc(Br)o1`, the B-score of Tl+ flux slope (higher = more flux/activation; lower = inhibition) is 0.0262.

For `CCc1ccc(NC(=O)N[C@H](C(=O)O)C(C)CC)cc1` (stereo not given in full), the B-score of Tl+ flux slope (higher = more flux/activation; lower = inhibition) was 1.5.

As for `NC(=O)N1CCc2ccccc21`, the B-score of Tl+ flux slope (higher = more flux/activation; lower = inhibition) is 0.799.

For the compound `Cc1cc(C)cc(NS(=O)(=O)c2ccc(F)cc2)c1`, the B-score of Tl+ flux slope (higher = more flux/activation; lower = inhibition) is -0.00878.

As for `CCOC(=O)C1=C(C)NC(=O)N(C(C)=O)C1c1ccc(Cl)cc1` (stereo not given), the B-score of Tl+ flux slope (higher = more flux/activation; lower = inhibition) was -1.98.

As for `O=C(Nc1ccc(N2CCN(C(=O)c3ccccc3)CC2)c(Cl)c1)c1cccnc1`, the B-score of Tl+ flux slope (higher = more flux/activation; lower = inhibition) is 1.08.

Take `COc1ccccc1N1CCN(C(=O)CSc2nnc(-c3ccoc3C)o2)CC1`: the B-score of Tl+ flux slope (higher = more flux/activation; lower = inhibition) was -1.44.
